Laboratory results taken from PubChem BioAssay (NCI).
This is part of a sample that, as a whole, favours compounds with a hit. Of some 79,000 tested, about 15% had one in any assay. A number with no mark means an inactive call. Rule as the data show it: active = growth inhibition above about 70%; inactive = the rest.

Experiment: NCI Yeast Anticancer Drug Screen. Data for the bub3 strain (AID 167)
Settings: S. cerevisiae bub3 mutant strain, at 50.0 µM, stronger effect = higher value
Summary of the method: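 Readout: yeast growth inhibition, expressed relative to vehicle-only wells. The test organism is a mutant strain from a panel with lesions in DNA repair or checkpoint genes.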

Compound | growth inhibition [%]
CCCCCCCCCCCCCCCCCC1=NCC(C)O1 (stereo not given) | 13.3
O=C1C(N=Cc2c(O)ccc3ccccc23)CON1C(c1ccccc1)(c1ccccc1)c1ccccc1 (stereo not given) | 3.55
COc1cc(/C=C/C(=O)OC2C(O)C3CC(OC(=O)c4cc(OC)c(OC)c(OC)c4)CC2N3C)cc(OC)c1OC (stereo not given) | -7.95
Cc1cc([N+](=O)[O-])ccn1 | -6.15
COc1cc(NC(C)CCCN)c2nccc(C)c2c1 (stereo not given) | -62.5
O=S(=O)(N1CCOCC1)N1CCOCC1 | 25.6
NC(=O)N/N=C/c1ccccc1O | -1.2
COc1ccc2nc3cccc([N+](=O)[O-])c3c(NCCC(=O)O)c2c1 | -5.25
CCN(CC)P(=O)(c1ccc2c(c1)OCCOCCOCCOCCO2)N(CC)CC | 33.6
N#CC(NCCCNC(C#N)c1ccccc1)c1ccccc1 (stereo not given) | -3.9
CC(=O)SC1CC2CCC1C2 (stereo not given) | -19.7
CCOC(=O)COc1c(C)cccc1C | 32.5
CCCCOCCOCC(C)O (stereo not given) | -8.4
CC(C)CC(Br)C(=O)NCC(=O)NCC(=O)O (stereo not given) | 2.85
OC1CCCCC2CC2C1O (stereo not given) | 3.55
CSc1nc(NC2OC(COC(C)=O)C(OC(C)=O)C(OC(C)=O)C2OC(C)=O)c2c(n1)OCC2=O (stereo not given) | 30.9
Nc1ncnc2nc(N3CCN(CCO)CC3)[nH]c12 | -26.2
ClC1CCC(c2ccccc2)CC1 (stereo not given) | -11.2
CC(C)[Si](C#CC[Si](C(C)C)(C(C)C)C(C)C)(C(C)C)C(C)C | -20.3
Cc1ccc(N(C(=O)CC(=O)NN)C(=O)c2ccccc2Cl)cc1 | 4

Compound | growth inhibition [%]
Cc1nc2cc(Cl)ccc2s1 | 30.3
c1ccc2[nH]c(N=Nc3cccc4c(N=Nc5cc6ccccc6[nH]5)cccc34)cc2c1 | -2.6
CCOc1ccc(N(O)C(C)=O)cc1 | -8.75
CC1CC(=O)C(CC(=O)O)[C@H]1C(C(=O)C(=O)Nc1cc(Cl)ccc1Cl)[N+](=O)[O-] (stereo not given in full) | -13.3
O=[N+]([O-])c1ccc(C(O)(C#CCN2CCCC2)c2ccccc2)cc1 (stereo not given) | 3.5
CCC(CO)N1CNC(=S)NC1 (stereo not given) | 4.7
CC(=O)Nc1ccccc1NOC(=O)c1ccccc1NC(C)=O | 25.1
CCN(CC)c1ccc(C(C#N)(c2ccc(N(CC)Cc3cccc(S(=O)(=O)O)c3)cc2)c2ccc(N(CC)Cc3cccc(S(=O)(=O)O)c3)cc2)cc1 | -7.45
CC1CCCN(C(=O)Nc2ccccc2)C1 (stereo not given) | 4.65
CCCC(=O)Oc1ccc2ccccc2c1 | -1.5
CCOC(=O)[C@H]1Nc2ccc(C)cc2C2c3ccccc3CC21 (stereo not given in full) | -23.3
CC(C)CN(CC#N)CC(C)C | -49.1
O=[N+]([O-])c1ccc(-c2cc3ccccc3nc2Cl)cc1 | 28.4
CC(C)(C)[Si](C)(C)OCC1OC(n2cnc3c(N)ncnc32)C(O)C1O (stereo not given) | 3.5
O=C(NC(=O)c1ccc(F)c(Cl)c1)NC1CC1 | 9.25
N#CCCNCCC[Si]12OCCN(CCO1)CCO2 | 7.15
Cc1cc(N(CCC#N)CCC#N)ccc1/C(N=Nc1cccc(Cl)c1)=N/NC(=O)c1cc(Cl)ccc1O | 33.6
CCCCCCCCOc1ccc(Cl)cc1 | -21.6
NC(=O)c1ccccc1NC(=O)C(=O)Cc1nc2ccccc2[nH]c1=O | 1.25
CC(=O)OCC1OC(n2ccc(=O)[nH]c2=O)CC1N=[N+]=[N-] (stereo not given) | 13.3

Experiment: NCI Yeast Anticancer Drug Screen. Data for the mlh1 rad18 strain (AID 175)
Settings: S. cerevisiae mlh1 rad18 strain growth inhibition; at 50.0 µM; stronger effect = higher value
Summary of the method: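 A repair-deficient yeast strain is exposed to test compound, and growth is scored relative to vehicle-treated controls.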

Compound | growth inhibition [%]
CCCCCCCCCCCCCCCCCC1=NCC(C)O1 (stereo not given) | -10.1
O=C1C(N=Cc2c(O)ccc3ccccc23)CON1C(c1ccccc1)(c1ccccc1)c1ccccc1 (stereo not given) | 40.5
COc1cc(/C=C/C(=O)OC2C(O)C3CC(OC(=O)c4cc(OC)c(OC)c(OC)c4)CC2N3C)cc(OC)c1OC (stereo not given) | -4.95
Cc1cc([N+](=O)[O-])ccn1 | -9.9
COc1cc(NC(C)CCCN)c2nccc(C)c2c1 (stereo not given) | -36.9
O=S(=O)(N1CCOCC1)N1CCOCC1 | 3.85
NC(=O)N/N=C/c1ccccc1O | 6.75
COc1ccc2nc3cccc([N+](=O)[O-])c3c(NCCC(=O)O)c2c1 | 25.8
CCN(CC)P(=O)(c1ccc2c(c1)OCCOCCOCCOCCO2)N(CC)CC | 37
N#CC(NCCCNC(C#N)c1ccccc1)c1ccccc1 (stereo not given) | -18.4
CC(=O)SC1CC2CCC1C2 (stereo not given) | 15.7
CCOC(=O)COc1c(C)cccc1C | 12.5
CCCCOCCOCC(C)O (stereo not given) | 2.05
CC(C)CC(Br)C(=O)NCC(=O)NCC(=O)O (stereo not given) | -8.95
OC1CCCCC2CC2C1O (stereo not given) | -5.65
CSc1nc(NC2OC(COC(C)=O)C(OC(C)=O)C(OC(C)=O)C2OC(C)=O)c2c(n1)OCC2=O (stereo not given) | 18.1
Nc1ncnc2nc(N3CCN(CCO)CC3)[nH]c12 | -12.5
ClC1CCC(c2ccccc2)CC1 (stereo not given) | -2.6
CC(C)[Si](C#CC[Si](C(C)C)(C(C)C)C(C)C)(C(C)C)C(C)C | -9.35
Cc1ccc(N(C(=O)CC(=O)NN)C(=O)c2ccccc2Cl)cc1 | -5.9

Compound | growth inhibition [%]
Cc1nc2cc(Cl)ccc2s1 | 26.2
c1ccc2[nH]c(N=Nc3cccc4c(N=Nc5cc6ccccc6[nH]5)cccc34)cc2c1 | 8.65
CCOc1ccc(N(O)C(C)=O)cc1 | 0
CC1CC(=O)C(CC(=O)O)[C@H]1C(C(=O)C(=O)Nc1cc(Cl)ccc1Cl)[N+](=O)[O-] (stereo not given in full) | -2
O=[N+]([O-])c1ccc(C(O)(C#CCN2CCCC2)c2ccccc2)cc1 (stereo not given) | 12.7
CCC(CO)N1CNC(=S)NC1 (stereo not given) | 0.3
CC(=O)Nc1ccccc1NOC(=O)c1ccccc1NC(C)=O | 18.1
CCN(CC)c1ccc(C(C#N)(c2ccc(N(CC)Cc3cccc(S(=O)(=O)O)c3)cc2)c2ccc(N(CC)Cc3cccc(S(=O)(=O)O)c3)cc2)cc1 | 29.6
CC1CCCN(C(=O)Nc2ccccc2)C1 (stereo not given) | 1.15
CCCC(=O)Oc1ccc2ccccc2c1 | -33.5
CCOC(=O)[C@H]1Nc2ccc(C)cc2C2c3ccccc3CC21 (stereo not given in full) | -22.8
CC(C)CN(CC#N)CC(C)C | -50
O=[N+]([O-])c1ccc(-c2cc3ccccc3nc2Cl)cc1 | 17
CC(C)(C)[Si](C)(C)OCC1OC(n2cnc3c(N)ncnc32)C(O)C1O (stereo not given) | -2.35
O=C(NC(=O)c1ccc(F)c(Cl)c1)NC1CC1 | 5.3
N#CCCNCCC[Si]12OCCN(CCO1)CCO2 | 2.4
Cc1cc(N(CCC#N)CCC#N)ccc1/C(N=Nc1cccc(Cl)c1)=N/NC(=O)c1cc(Cl)ccc1O | -59.4
CCCCCCCCOc1ccc(Cl)cc1 | -28.9
NC(=O)c1ccccc1NC(=O)C(=O)Cc1nc2ccccc2[nH]c1=O | 6.15
CC(=O)OCC1OC(n2ccc(=O)[nH]c2=O)CC1N=[N+]=[N-] (stereo not given) | 0.35
